The list is not random: actives were taken first. Their share in the collection is about 2.4%.
TLR4-MyD88 BLA – blocks binding of human TLR4 to MyD88; HeLa CL3-4 TLR4/MyD88 BLA complementation, FRET ratio; inhibition, % at 8.4 µM; 0.18% of 200,000 active; in the data active means inhibition above about 25%;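 further: 0% = vehicle and 100% = reference inhibitor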
ABHD5 PLIN5 PPI – ABHD5-PLIN5 protein interaction inhibition; Q00G26+Q8WTS1; inhibition, % at 4 µM; AID 602281; 0.78% of 360,000 active; Split G. princeps luciferase complementation, luminescence, 4 h;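 active means inhibition above the mean inhibition across every tested compound plus 3 SD, cut at about 22% in these data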;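 further: 0% = DMSO only wells and the 100% control is not disclosed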
NOD2 RIPK2 PPI – blocks binding of human NOD2 to RIPK2; 0.38% of 360,000 active; inhibition, % at 4.98 µM; CHO BLA complementation NOD2-RIPK2, CCF4 ratio; in the data active means inhibition above about 21%;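 further: 0% = vehicle only and 100% = reference blocker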
HTR2A ag – mouse HTR2A agonism via beta-arrestin recruitment | P35363 | CHO-K1 mHTR2A beta-arrestin complementation, luminescence; percent of 30 µM serotonin response | activation, % at 7.6 µM | 0.66% of 360,000 active;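 active means activation above a run cutoff, the mean activation of all tested compounds plus 3 SD, cut at about 14% in these data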;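 further: 0% = plate median of compound wells and 100% = 30 µM serotonin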
TLR9-MyD88 block – blocks human TLR9 binding to MyD88 | CHO BLA complementation TLR9-MyD88, CCF4 FRET ratio | inhibition, % at 4.98 µM | 0.21% of 340,000 active | AID 504734;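 active means inhibition above the mean over all tested compounds plus 3 SD, cut at about 21% in these data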;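 further: 0% = DMSO only wells and 100% = clavulanate BLA inhibitor control wells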
CRFR2-BP antag – blocks CRF-induced signaling of the CRF-BP/CRF-R2 complex; HEK293 CRF-R2/CRF-BP, CRF-induced calcium fluorescence; inhibition, % at 11.8 µM; 0.59% of 350,000 active; AID 588475;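 active means inhibition of the ligand-induced calcium signal above about 50% at the single tested concentration, limit read from the data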
MOR ag counter – counter-screen for mouse HTR2A agonists: human mu opioid receptor agonists. shares compounds with HTR2A ag. activation, % at 9.3 µM. U2OS OPRM1 beta-arrestin PathHunter, luminescence; DMSO 0%, DAMGO 9.3 µM 100%. 5.3% of 2,300 active;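 active means mean activation above the mean of DMSO-only wells plus 3 SD, cut at about 0.5% in these data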
Target sequence (P35372 whole entry, looked up): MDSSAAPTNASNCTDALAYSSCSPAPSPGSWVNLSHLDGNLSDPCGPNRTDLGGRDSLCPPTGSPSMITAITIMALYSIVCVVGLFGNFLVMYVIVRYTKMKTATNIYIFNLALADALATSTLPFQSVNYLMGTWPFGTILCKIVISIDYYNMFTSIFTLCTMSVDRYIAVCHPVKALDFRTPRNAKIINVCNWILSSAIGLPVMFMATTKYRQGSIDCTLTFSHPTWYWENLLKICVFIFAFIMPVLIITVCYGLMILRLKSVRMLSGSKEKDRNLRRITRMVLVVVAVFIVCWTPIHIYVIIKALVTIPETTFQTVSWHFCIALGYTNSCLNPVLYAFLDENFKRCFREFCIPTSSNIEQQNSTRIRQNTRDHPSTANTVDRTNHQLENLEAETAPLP
HTR2A ag conf – confirmation of mouse HTR2A serotonin receptor agonists; shares compounds with HTR2A ag; CHO-K1 PathHunter beta-arrestin recruitment, luminescence; DMSO 0%, 30 µM serotonin 100%; activation, % at 7.6 µM; 19% of 2,300 active;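 active means mean activation across triplicates above the hit threshold derived in the original primary screen, cut at about 15% in these data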
Numbers without * were called inactive; . = not tested or not shown.

SMILES	TLR4-MyD88 BLA	ABHD5 PLIN5 PPI	NOD2 RIPK2 PPI	HTR2A ag	TLR9-MyD88 block	CRFR2-BP antag	MOR ag counter	HTR2A ag conf
O=C(c1cc2nc(-c3ccco3)cc(C(F)(F)F)n2n1)N1CCCc2ccccc21	-0.5	0.3	-5.0	22.7*	1.7	31.5	-0.6	-2.1
COc1ccc(-c2cnc3c(NC(C)=O)cc(-c4ccc(C(=O)N5CCOCC5)cc4)cn23)cc1OC	.	-6.8	1.4	14.9*	.	.	-0.5	3.1
Cc1nc(SCC(=O)N2CCN(C(=O)c3ccco3)CC2)c2c(C)c(C)sc2n1	-4.1	0.5	4.8	0.4	0.8	6.5	.	.
COc1ccc(N2CCN(c3cc(C(=O)Nc4cc(OC)c(OC)c(OC)c4)ncn3)CC2)cc1OC	.	-3.8	4.0	1.9	.	.	.	.
Cc1nc(SCC(=O)N2CCN(C(=O)c3cccs3)CC2)c2c(C)c(C)sc2n1	.	-3.7	5.2	16.1*	-7.0	5.0	-0.5	1.2
COCCCNC(=O)c1csc([C@H]2C[C@H](O)[C@@H](CO)O2)n1	.	3.8	-8.9	18.6*	.	.	-0.5	-3.9
CCOc1cccc(CN2CCCC(C(=O)c3cc(Cl)ccc3OC)C2)c1O (stereo not given)	.	8.5	-14.7	23.0*	2.5	5.1	-0.3	6.3
CN1OC[C@@H]2CN(C(=S)NCCc3ccccc3)[C@H](c3ccc(N4CCCCC4)cc3)C[C@@H]21	.	-6.5	3.6	-3.3	.	.	.	.
CCOC(=O)[C@]12CCCC=C1N(Cc1ccccc1)C(=O)[C@H](CC(=O)N1CCC(c3ccccc3)CC1)C2	.	-4.5	-10.2	1.6	.	.	.	.
CCC(C)(O)c1cnc(CC(C)C)c(=O)n1O (stereo not given)	.	-4.1	-13.5	-0.9	.	.	.	.
CCn1c(SCC(=O)c2cccs2)nnc1-c1ccco1	-1.2	1.3	-2.6	16.3*	-1.6	-4.6	-0.6	3.9
COCCOc1cc(NC(=O)c2sccc2Oc2ccc([N+](=O)[O-])cc2F)c(Cl)cc1Cl	-15.7	-4.4	-5.5	4.6	7.1	8.6	.	.
COc1ccc(F)cc1C(=O)C1CCCN(Cc2ccc3c(c2)OCCO3)C1 (stereo not given)	-4.1	5.9	-0.3	26.2*	2.7	9.1	2.8*	28.4*
Nc1nnc(-c2cc3ccccc3oc2=O)s1	13.8	-0.8	11.8	-3.9	14.0	-11.5	.	.
COc1ccccc1-c1nc2c(c(SCC(=O)N3CCCCC3)n1)Cc1c(CO)cnc(C)c1O2	.	3.9	-3.2	14.7*	-47.0	-6.1	-0.5	-3.4
COCCNC(=O)C1(C)Cc2c(-c3cccc(C(N)=O)c3)ccnc2O1 (stereo not given)	.	-5.0	5.2	-4.2	.	.	.	.
COc1ccccc1C(=O)NC(=O)COC(=O)C1(C)CC1(Cl)Cl (stereo not given)	.	-1.9	-6.9	18.0*	1.4	-2.4	-0.7	-4.8
COc1ccc(-c2noc(CN(C(=O)c3ccc4c(c3)OCO4)C(C)C)n2)cc1OC	.	12.8	2.9	15.9*	9.6	0.3	-0.6	-2.8
Cc1cc(-c2cccs2)c2c(n1)sc1c(=O)[nH]c(=O)[nH]c12	6.5	9.7	-7.2	17.0*	2.0	-30.8	-0.6	-2.6
CCOC(=O)/C(=C\c1ccccc1)C(=O)c1cc(C(C)=O)c(Nc2ccccc2)s1	4.4	3.6	2.2	-4.8	-2.8	-55.6	.	.
CC(=O)Nc1nc(C)cs1	-4.0	-2.3	-3.5	15.6*	-2.9	-24.2	-0.3	-0.8
COc1ccccc1-c1csc(C(O)c2ccc(F)cc2)n1 (stereo not given)	.	-0.9	-4.0	1.2	.	.	.	.
CC(C)(C)NC(=O)C1C(c2ccc(C(F)(F)F)cc2)=Nc2ccccc2N1C(=O)c1cccc2ccccc12 (stereo not given)	.	-11.7	-3.7	-0.6	.	.	.	.
Cc1ccccc1-n1c(SC(C)C(=O)NCC2CCCO2)nnc1-c1ccncc1 (stereo not given)	.	2.1	0.9	15.2*	0.0	-5.8	-0.3	-0.6
C[C@H]1CN([C@@H](C)CO)S(=O)(=O)c2ccc(C#Cc3ccccn3)cc2O[C@@H]1CN(C)C(=O)C1CC1	.	4.8	-5.1	-2.7	-0.4	1.7	.	.
SMILES	TLR4-MyD88 BLA	ABHD5 PLIN5 PPI	NOD2 RIPK2 PPI	HTR2A ag	TLR9-MyD88 block	CRFR2-BP antag	MOR ag counter	HTR2A ag conf
CC(=O)N1CC2(CC(c3ccc(Cl)cc3Cl)=NO2)CN1c1cccc(Cl)c1 (stereo not given)	.	-6.6	11.1	1.4	-7.2	0.1	.	.
COCC(C)n1c(C)cc(C(=O)COC(=O)c2ccc3ncsc3c2)c1C (stereo not given)	-0.9	-4.2	4.0	1.2	3.6	-11.0	.	.
COc1cccc(OCC(O)CN2CCN(c3ccccn3)CC2)c1 (stereo not given)	-5.7	6.0	0.9	33.1*	4.3	4.9	-0.6	83.8*
COc1ccccc1Cc1c(-c2cccc(Br)c2)nc2c(C)cc(Br)cn12	.	-9.1	2.9	-4.0	.	.	.	.
Cc1ccccc1OCC(=O)Nc1cccc(S(=O)(=O)NC2=NCCC2)c1	.	0.9	-0.3	15.7*	0.9	-5.0	0.4	-0.6
CCNC(=O)C[C@@H]1CC[C@H]2[C@@H](COC[C@H](O)CN2C(=O)C2CC2)O1	.	-0.6	-4.5	6.6	.	.	.	.
COCCCn1c(=N)c(C(=O)NCc2ccc3c(c2)OCO3)cc2c(=O)n3ccccc3nc21	-0.6	2.0	-5.2	-1.4	-7.1	11.2	.	.
CC(C)OC(=O)NC(Nc1ccccc1C(=O)O)(C(F)(F)F)C(F)(F)F	.	2.1	-3.4	21.9*	-7.9	5.2	0.0	1.1
COc1ccc(Cl)cc1NC(=O)C(=O)N/N=C/c1cc(C)n(-c2ccc(C)cc2)c1C	10.4	-1.6	3.0	17.6*	-3.3	47.5	-0.6	-4.0
NCCc1nc(-c2ccccc2)cs1	-5.1	-2.6	-12.7	35.0*	-1.0	-4.6	-0.5	14.0
CCc1c2c(nc3ccc(OC(=O)N4CCC(N5CCCCC5)CC4)cc13)-c1cc3c(c(=O)n1C2)COC(=O)[C@]3(O)CC	.	-2.0	-11.9	2.1	-4.6	-3.2	.	.
Clc1ccc(OCCCNCc2ccccc2)c(Br)c1	9.7	-0.1	2.2	-1.2	7.4	-66.9	.	.
CN(C(=O)c1cccc(NC(=O)Cc2ccc(NC(=O)C3CCCN(C(=O)CCc4ccccc4)C3)cc2)c1)C1CC1 (stereo not given)	.	1.0	2.4	16.4*	-2.8	3.7	1.1*	-1.3
O=C(Cc1ccccc1)NCC(=O)N/N=C/c1ccc([N+](=O)[O-])s1	.	-4.2	-0.9	18.5*	-5.7	1.6	-0.1	-0.7
NC(=O)c1c(NC(=O)c2ccncc2)sc2c1CCCC2	-5.5	2.8	3.9	18.3*	-4.9	7.4	-0.2	4.9

High-throughput results deposited in PubChem BioAssay by several laboratories.
